These results are taken from PubChem BioAssay (EPA / NIEHS).

Each structure is given as a SMILES string. Calls of active or inactive are those of the source. Rule for the calls: active = hit-call score of the fitted dose curve at least 0.9, where 1 is the maximum; inactive = score below 0.9.

Read-out in the test: Interferon-gamma inducible Protein 10 (IP10), CXCL10 (gene 3627)
Put plainly: BSK_BE3C_IP10: BioMAP Diversity Plus: BE3C Assay for Interferon-gamma inducible Protein 10 (IP10) Biomarker Activity (AID 2283034). To be noted: primary human bronchial epithelial cells; actives raise or lower the signal. The essentials:
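Using primary human bronchial epithelial cultures, the assay captures IP-10 by ELISA one day (24 h) after exposure. Parallel SRB staining of total protein flags overt cytotoxicity. Fits run bidirectionally relative to DMSO.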
In the case of `COCCOC[C@H](CC1(C(=O)NC2CCC(C(=O)O)CC2)CCCC1)C(=O)Oc1ccc2c(c1)CCC2` (stereo not given in full), the outcome was inactive.

A word on the AC50: it is the midpoint of the concentration-response curve, whichever way the signal moves. Consider `COc1cc(-c2nc(NC(=O)c3cc4cc(C)cc(C)c4n3CC(=O)O)sc2CCC2CCCCC2)c(OC)cc1Cl`, for which the AC50 was 1.3 µM (active).

As for `NCC1(Cc2noc(=O)[nH]2)CCCCC1`, the outcome was inactive.

As to `CCCCC(CC)COC(=O)CC(C(=O)OCC(CC)CCCC)S(=O)(=O)O` (stereo not given), the AC50 was 7.16 µM (active).

As for `CCOC(=O)CCC(=O)OCC`, the result was inactive.

For the compound `Nc1ccc(S(=O)(=O)c2ccc(N)cc2)cc1`, the result was inactive.

Consider `CC(C)c1ccc(C(=O)N=C(N)N)cc1S(C)(=O)=O`, for which the outcome was inactive.

`CCCCCCOCCO`: the outcome was inactive.

Regarding `CC(CO)OC(C)CO` (stereo not given) (tested in a mixture with another compound), the result was inactive.

Take `COc1cc(C=O)ccc1O`: the outcome was inactive.

Consider `c1cc(-c2ccncc2)ccn1`, for which the result was inactive.

Consider `CCNc1cccc(C)c1`, for which the outcome was inactive.

For `CN1CCN(Cc2cc(-c3ccc4[nH]c(=O)oc4c3)co2)[C@@H](c2ccc(F)cc2)C1`, the outcome was inactive.

For `Cc1nc(-c2ccc3c(c2)CCN(CCC2CCC(NC(=O)/C=C/c4ccc(F)cc4)CC2)CC3)no1` (stereo not given), the AC50 was 15 µM (active).

For the compound `O=c1c(O)c(-c2ccc(O)c(O)c2)oc2cc(O)cc(O)c12`, the outcome was inactive.

`CN[C@H]1CC[C@@H](c2ccc(Cl)c(Cl)c2)c2ccc(S(N)(=O)=O)cc21`: the AC50 was 37 µM (active).

For the compound `CCCCN(CCCC)CCCC`, the result was inactive.

On to `COC(=O)c1ccc(O)cc1`, for which the result was inactive.

Consider `CC1=C(/C=C/C(C)=C/C=C/C(C)=C/CO)C(C)(C)CCC1`, for which the result was inactive.

As for `CNC(=O)[C@H]1O[C@@H](n2cnc3c(NCc4cc(Cl)ccc4OCc4cc(C)no4)ncnc32)[C@H](O)[C@@H]1N`, the outcome was inactive.
